Source: PubChem BioAssay AID1259313 (Sanford-Burnham Center for Chemical Genomics, 2017)
Out of some 340,000 compounds screened, about 8,500 (2.5%) were called active.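 Rule for the calls: active = melting temperature shift of at least 10% of the positive control shift, at one fixed dose; inactive = the rest.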 This excerpt belongs to a sample that is enriched for actives.

Each molecule was assayed on Glutamate receptor ionotropic, NMDA 3A (GRIN3A) ligand-binding domain (assay: NR3A LBD thermal stabilization by compounds – biophysical, differential scanning fluorimetry, uHTS, primary screen (AID 1259313)). Conditions: at 25 µM, active compounds read high, 0% = protein alone, 100% = glycine-bound protein.

Tm shift relative to glycine control, inactive:
CC(C)c1ccc(NC(=S)NNc2ccc(Cl)c(C(=O)O)c2)cc1 -0.77%, CCOc1ccc(C(=O)Nc2c3c(nn2-c2ccccc2)CS(=O)(=O)C3)cc1 -0.47%, CC(=O)Nc1ccc(S(=O)(=O)NC(C)C(=O)OCC(=O)NC2CCCC2)cc1 (stereo not given) 0.79%, COc1ccc2oc(=O)cc(-c3cc4ccccc4o3)c2c1 -4.08%, CCn1c(SCC(=O)c2ccc3ccccc3c2)nnc1-c1cccs1 -0.65%, O=C(Nc1ccc(CSc2ccccc2)cc1)c1ccc(CN2CCOCC2)cc1 -2.35%, CC(=O)NCCC(=O)Nc1cc(S(=O)(=O)N2CCCCC2)ccc1Oc1cccc(C)c1 1.88%, Cc1nn(-c2ccccc2)c2[nH]c(C(F)(F)F)cc(=O)c12 -11.2%, COc1ccc(/C=C(/CC(=O)Nc2ccc(C)cc2)c2nc3ccccc3s2)cc1 -2.24%, O=C(CNC(=O)Cc1ccccc1)N=Nc1c(O)[nH]c2ccc(Br)cc12 -9.04%, CN(CC(=O)Nc1ccc(Cl)cc1)CC(=O)Nc1cccc2ccccc12 -7.6%, Cn1nc(C(F)(F)F)c(C(=O)Nc2cccc(C(F)(F)F)c2)c1SCc1ccc(Cl)cc1 6.13%, Cc1cc([N+](=O)[O-])c(NC2CCCCC2)c([N+](=O)[O-])c1 1.28%, CCCN1Cc2cccc(C(=O)Nc3ccc(S(=O)(=O)N4CCCCCC4)cc3)c2C1=O -5.76%, O=C(CSc1nnc(-c2ccncc2)o1)NCc1ccc(Cl)cc1 1.65%, Cc1noc(C)c1S(=O)(=O)N(CC(=O)Nc1ccc2c(c1)OCCO2)c1ccc(C(C)C)cc1 1.36%, CSc1ccc(/C=N\NC(=O)CC(=O)NC(C)C)cc1 -7.31%, O=C(NNC(=O)c1cccc(S(=O)(=O)Nc2ccc(Cl)cc2)c1)c1ccc(=O)[nH]c1 0.33%, CC1CC1C(=O)OCC(=O)c1c(N)n(C)c(=O)n(C)c1=O (stereo not given) -0.75%, Cc1ccc(NC(=O)NC(=O)c2ccccc2)cc1F -0.73%, O=C1/C(=C\c2ccc([N+](=O)[O-])cc2)CS(=O)(=O)C/C1=C/c1ccc([N+](=O)[O-])cc1 -9.77%, O=C(NCc1ccc2c(c1)OCO2)C12CC3CC(CC(C3)C1)C2 -0.27%, COc1ccc(-n2nc(C(=O)NCC(=O)N3CCCCCC3)c3ccccc3c2=O)cc1Cl -2.28%, O=C(NCc1ccccn1)Nc1ccc(Cl)cc1 -1.47%, O=C(CCn1nnc2ccccc2c1=O)N[C@@H](Cc1c[nH]c2ccccc12)C(=O)O -1.09%, COc1cc(NC(=O)c2cncc(-c3ccc(C#N)cc3)c2)cc(C(=O)Nc2cccc(C(F)(F)F)c2)c1 -1.27%, O=C(CCCN1C(=O)CSc2ncccc21)N1CCN(c2cccc(C(F)(F)F)c2)CC1 -1.45%, COc1ccc(NC(=O)c2cc(-c3cc(OC)c(OC)c(OC)c3)nc3ccccc23)c(OC)c1 1.42%, Cn1c(C(=O)OC(C(=O)NC2CCCCC2)c2ccccn2)cc2sccc21 (stereo not given) -2.22%, COc1cc(/C=C/C(=O)OCC(=O)NCCCc2ccccc2)ccc1O -3.57%, O=C(CCNC(=O)c1ccc(Br)cc1)Nc1cccc(S(=O)(=O)N2CCCCC2)c1 -8.95%, Cn1c(=O)[nH]c(=O)c2c1nc(CN1CCN(c3ccccc3F)CC1)n2CCc1ccccc1 -1.61%, CCN(CC(=O)Nc1c(F)cccc1F)C(=O)CN1c2cccc3cccc(c23)S1(=O)=O -0.42%, CCCCCNC(=O)c1cccnc1SCC(=O)Nc1ccccc1OC 8.62%, COc1ccc(CNC(=O)COc2ccccc2C(=O)c2cnn(-c3ccccc3)c2)cc1OC 0.33%, O=C(CSc1ccc([N+](=O)[O-])cn1)Nc1ccc(N2CCOCC2)cc1 0.67%, Fc1ccc(/C=N/n2c(COc3ccccc3)n[nH]c2=S)cc1 -0.74%, Oc1ccc(-c2nnc(Nc3ccccc3)c3ccccc23)cc1 -0.38%, Clc1cc(-c2ccc(/C=N/n3cnnc3)o2)ccc1Br -26.7%, COc1ccc(-c2ccc3c(c2)C2CC3CCN2CCC#N)cc1 (stereo not given) 0.87%, CCCCCc1nnc(NC(=O)c2ccc(=O)n(C)n2)s1 -0.62%, CCCCCN(C(=O)CCC(=O)OCC(=O)NC1CCC(C)CC1)c1c(N)n(CCCC)c(=O)[nH]c1=O (stereo not given) -0.6%, COc1ccc(/C=C/C(=O)OCC(=O)NCc2cccs2)cc1OC 0.79%, CC1CCCCC1NC(=O)C1CCCN1S(=O)(=O)c1cccc2nsnc12 (stereo not given) -1.29%, Cc1ccc(C)c(NC(=O)C2CCCN2C(=O)OC(C)(C)C)c1 (stereo not given) 4.23%, COCCNc1nc(N)c([N+](=O)[O-])c(N2CCCCCC2)n1 0.58%, C=C(C)COc1ccc(-c2nc(N)ncc2-c2ccccc2OC)c(O)c1 -3.37%, COc1cc(OC)cc(C(=O)NCC(=O)N2CCCCCCC2)c1 3.22%, O=C(c1ccc(F)cc1)c1c[nH]c(C(=O)NCc2cccnc2)c1 -1.06%, O=[N+]([O-])c1cc(C(F)(F)F)ccc1NCCc1ccncc1 0.61%, O=C1c2ccccc2C(=O)N1CC1c2ccccc2CCN1S(=O)(=O)c1ccccc1 (stereo not given) -1.14%, C=CCn1cnc2scc(-c3ccccc3)c2c1=O 5.11%, O=C(CCn1nnc2ccccc21)OCC(=O)c1ccc([N+](=O)[O-])cc1 -0.44%, O=C(c1cc(-c2cccc(O)c2)on1)N1CCc2ccccc2C1 -13.5%, CCN(CC)C(=O)CSc1nnc(CNc2ccc(F)cc2)n1Cc1ccco1 1.69%, Cc1ccc(S(=O)(=O)N(C)c2ccc(OCC(=O)OCC(=O)N(CC#N)c3ccccc3)cc2)cc1 2.35%, CCc1ccc(CNC(=O)C2CCN(c3nnc(C)c4c(C)n(-c5ccc(C)cc5)nc34)CC2)cc1 -2.58%, Cc1ccc(C)c(OCCC(=O)OCC(=O)c2ccc3c(c2)NC(=O)CO3)c1 1.04%, CN(C(=O)CSc1nnc(-c2ccc3c(c2)OCO3)o1)C1CCS(=O)(=O)C1 (stereo not given) 1.73%, CC(C)c1cc(CN2CCOCC2)cc(C(C)C)c1O -0.77%, CCC(C)(C)NC(=O)C(c1cccc(OC)c1OC)N(CC(C)C)C(=O)CCC(=O)Nc1cc(C)on1 (stereo not given) -1.85%, CC(=O)c1sc(N)nc1C 2.68%, COc1cccc(/C=C/C(=O)Nc2ccc3c(c2)OCCO3)c1 2.64%, CC(C)(Oc1ccc(C2CC2(Cl)Cl)cc1)C(=O)O (stereo not given) -0.77%, C#CCOCCOCCOCCNc1nc(N2CCN(C(=O)C([C@@H](C)CC)n3cc(C(N)COC(=O)C(F)(F)F)nn3)CC2)nc(N2CCN(C(=O)[C@H](CCCCN)n3cc(C(N)CC(C)C)nn3)CC2)n1 (stereo not given in full) 3.3%, COc1cc(OC)cc(C(=O)Nc2ncc3c(n2)CC(C)(C)CC3=O)c1 -0.38%, Cc1ccc(S(=O)(=O)c2ccc(Cl)cc2)cc1S(=O)(=O)NC(C(=O)O)C(C)C (stereo not given) -2.2%, NS(=O)(=O)c1ccc(NS(=O)(=O)/C=C/c2ccccc2)cc1 -15.1%, O=C(CSc1ccc(C(F)(F)F)cc1[N+](=O)[O-])NCCOc1ccccc1 -6.06%, CCn1c(SCc2ccccc2)nc2cc(OC)c(OC)cc2c1=O -6.11%, COc1ccc(Br)cc1CN(C)CC(=O)Nc1cc([N+](=O)[O-])ccc1OC -12.7%, C=CCNC(=O)C1CC2c3ccccc3C1c1ccccc12 (stereo not given) 1.25%, Cc1ccccc1N(C(=O)Cc1cccs1)C(C(=O)NC1CCCCC1)c1cn(C)nc1C (stereo not given) -0.71%

Tm shift relative to glycine control, active:
O=C1c2ccccc2C(O)N1Cc1ccccc1Cl (stereo not given) 12.8%, COC(=O)c1cn(CC(=O)NCc2cccs2)c2ccccc12 11.7%, O=C(N/N=C/c1c[nH]c2ccccc12)c1ccccc1O 37%, Clc1cccc(N=C2NN=C(c3ccc4c(c3)OCCO4)CS2)c1 12.7%, O=C(N[C@@H](Cc1c[nH]c2ccccc12)C(=O)O)OCC1c2ccccc2-c2ccccc21 19.5%, COc1cccc(/C=N/Nc2ccc(S(=O)(=O)Nc3ccccc3C(=O)O)cc2[N+](=O)[O-])c1O 22.4%, Fc1ccc(NC(=S)N2CCc3[nH]c4ccccc4c3C2)cc1 13.3%, COc1ccc(NC(=O)/C(N=Nc2cccc(S(=O)(=O)Nc3ccc(SC(F)F)cc3)c2)=C(\C)O)cc1 28%, Cc1c(CC(=O)NCC(=O)NCC(=O)O)c(=O)oc2cc3oc4c(c3cc12)CCCC4 31.7%, CCCC(=O)Nc1nc2ccc(NC(=O)c3c(F)c(F)c(OC)c(F)c3F)cc2s1 17.1%, O=C(CNS(=O)(=O)c1ccc2ccccc2c1)Nc1ccc(F)c(F)c1F 35%, Cc1ccc(Oc2cc(NC(=O)CCCn3nc(C)c([N+](=O)[O-])c3C)cc([N+](=O)[O-])c2)cc1 14.9%, Cc1ccc2nc(Nc3ccccc3)cc(C)c2c1 30.3%, O=C(Nc1cccc(-c2nc3ccccc3[nH]2)c1)c1ccc(C(=O)Nc2cccc(-c3nc4ccccc4[nH]3)c2)cc1 27.9%, COc1ccc(OC)c(NC(=O)C2CCCN2S(=O)(=O)c2cccc3nsnc23)c1 (stereo not given) 13.4%, CCCc1nc(SCC(=O)Nc2ccc(S(=O)(=O)N(C)C)cc2)c2ccccc2n1 17.5%, Cc1ccc(-c2nn(-c3ccccc3)cc2C(=O)Nc2cccc(S(=O)(=O)N3CCOCC3)c2)cc1 10.7%
